# Results filed as inconclusive are left out. Values without a mark were called inactive. Activity calls are given as the source filed them. Calls follow the shape of the full dose curve.
# Molecular target: cAMP-dependent protein kinase catalytic subunit alpha (Homo sapiens) (UniProt P17612)
# Test: Protein Kinase A (PKA-HiBiT) SDR gain of signal screen
# Details: PKA-HiBiT structural dynamics response (SDR), luminescence gain of signal; series mostly up to 32.9 µM; activity change, positive = signal gain: at the top concentration
# How it was run: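 Gain of luminescent signal after Nano-Glo HiBiT detection (10 min, RT) was the read-out. Beforehand, compounds were incubated 30 min at room temperature in the dark with 10 nM final PKA-N-HiBiT, with H-89 as positive control.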
SMILES,"activity change, positive = signal gain",Potency
C[C@@H](NC(=O)c1ncnc(N)c1Cl)c1ncc(C(=O)Nc2cc(C(F)(F)F)c(Cl)cn2)s1,-1.83%,
O=C(NOCC(O)CO)c1cc(Br)c(F)c(F)c1Nc1ccc(I)cc1F (stereo not given),-34.9%,
c1ccc2c(-c3cnn4cc(-c5ccc(N6CCNCC6)cc5)cnc34)ccnc2c1,6.14% [at 3.64 µM],
Cn1sc(=O)n(Cc2ccccc2)c1=O,0.648%,
O=C1C(c2c(O)[nH]c3ccccc23)=Nc2ccccc21,5.12%,
C=CC(=O)N1CCC[C@@H](n2nc(-c3cccc(C(=O)Nc4ccc(C(C)C)c(C)c4)c3)c3c(N)ncnc32)C1,3.4%,
Cc1[nH]nc2ncc(C(=O)N3CCC[C@H]3c3ccc(Cl)cc3)cc12,,12.4 µM (active)
Cc1[nH]c(/C=C2\C(=O)Nc3ccc(S(=O)(=O)Cc4c(Cl)cccc4Cl)cc32)c(C)c1C(=O)N1CCC[C@@H]1CN1CCCC1,-38.9%,
COc1cc2ncnc(Nc3ccc(F)c(Cl)c3)c2cc1OCCCN1CCOCC1,10%,
COc1cc2c(N3CCN(C(=O)Nc4ccc(OC(C)C)cc4)CC3)ncnc2cc1OCCCN1CCCCC1,7.07%,
Cc1ccc(NC(=O)N2CCN(c3nc(N)nc4sc(-c5cccnc5)nc34)CC2)cc1,4.4%,
CCCS(=O)(=O)Nc1ccc(F)c(C(=O)c2c[nH]c3ncc(Cl)cc23)c1F,6.54%,
COc1ccc(-n2c(C)c([N+](=O)[O-])c3ccc(O)cc32)cc1,4.08%,
c1cc(-c2cc(C3CCNCC3)[nH]n2)ccn1,,3.62 µM (active)
COc1cc2ncnc(Oc3cccc(NC(=O)Nc4cc(C(C)(C)C(F)(F)F)on4)c3)c2cc1OC,1.41%,
CCCCCCCCCCCCc1ccc(S(=O)(=O)Nc2nncs2)cc1,-1.75%,
COC(=O)Nc1ccc(-c2nc(N3CCOCC3)c3cnn(C4CCN(C(=O)OC)CC4)c3n2)cc1,6.1%,
C=CC(=O)N1CCC(Oc2cc3c(Nc4ccc(Cl)c(Cl)c4F)ncnc3cc2OC)CC1,8.76%,

SMILES,"activity change, positive = signal gain",Potency
CN1CCN(c2ccc(Nc3ncc4cc(C#N)c(=O)n(C5CCCC5)c4n3)cc2)CC1,10.8%,
Cc1[nH]c2ccccc2c1C1=C(NCCc2ccc(F)cc2)C(=O)N(C)C1=O,-30.9%,
Cc1c(Cl)cccc1S(=O)(=O)Nc1nc(NCCc2ccccc2)nc2c1CN(Cc1ccccc1)CC2,-13.3%,
Cc1ccc(NC(=O)c2ccc(CN3CCN(C)CC3)cc2)cc1Nc1nc(-c2cccnc2)cs1,5.21%,
CCOc1ccn(-c2ccc(F)cc2)c(=O)c1C(=O)Nc1ccc(Oc2ccnc(N)c2Cl)c(F)c1,,0.813 µM (active)
CC(C)CCN1c2nc(Nc3cc(F)c(O)c(F)c3)ncc2N(C)C(=O)C1C (stereo not given),-13.2%,
N#Cc1cccc(-c2c[nH]c3ncnc(N4CCOCC4)c23)c1,,13.4 µM (active)
CO[C@@H](C(=O)N1Cc2[nH]nc(NC(=O)c3ccc(N4CCN(C)CC4)cc3)c2C1)c1ccccc1,3.68%,
CCN1CCN(Cc2ccc(NC(=O)c3ccc(C)c(NC(=O)c4cncc(-c5cccs5)c4)c3)cc2C(F)(F)F)CC1,16.5%,
NC1CCC(Nc2nc(Nc3ccc(C(=O)N4CCCCC4)cc3)c3ncn(-c4cccc(F)c4)c3n2)CC1 (stereo not given),,11.5 µM (active)
CN1CCN(CCCNc2ncc(Cl)c(-c3cc4c(C(=O)NC5CC5)cccc4s3)n2)CC1,-4.3%,
Cc1cccc(/C=N/Nc2cc(N3CCOCC3)nc(OCCc3ccccn3)n2)c1,-7.95% [at 26.3 µM],
Cc1cn(-c2cc(F)cc(NC(=O)c3ccc(C)c(Nc4nccc(-c5cccnc5)n4)c3)c2)cn1,-14.2%,
CNC(=O)c1ccccc1Sc1ccc2c(/C=C/c3ccccn3)n[nH]c2c1,-5.73%,
Cc1ncc(NC(=O)c2ccc(CN3CCN(C)CC3)c(C(F)(F)F)c2)cc1Nc1nccc(-c2cccnc2)n1,8.51%,
O=c1c(O)c(-c2ccc(O)c(O)c2)oc2cc(O)cc(O)c12,-2.25%,
NC(=O)c1cccc(-c2cc(Nc3ccc(OC(F)(F)F)cc3)ncn2)c1,4.05%,
